# About 410 targets per protein were measured; listed, in parts, are those with the strongest signals and a random draw of the rest.
# B1: GH98CBM51-1 (Streptococcus pneumoniae) (protein)
# chain: MTYLSDMDWSSATHGDIDKTKTVQKDAPFTTGNKGEHTKISLLTSDDKVKYFDKGIGTVADSPSVISYDISGQGFEKFETYIGIDQSANSSRSDHAVVDRIEIEIDGKVVYSSSVTNPEGFRYNTQAQFISVTIPQNAKKISLKSFAGEHTWGDEVVFADAKLIKTVST
# B2: X56-1 (Clostridium perfringens), P26831 (protein)
# chain: MGSSHHHHHHSSGLVPRGSHMASDPNRIIATYISNRQDAPTGNPDNIFDNNASTELVYKNPNRIDVGTYVGVKYSNPITLNNVEFLMGANSNPNDTMQKAKIQYTVDGREWIDLEEGVEYTMPGAIKVENLDLKVRGVRLIATEARENTWLGVRDINVNKKEDSNSGVEF
# How the values were obtained:
# Experiment in all cases: glycan array binding signal (z-score within array); higher = stronger binding
# Settings in all cases: glycan notation: IUPAC condensed, linker removed
# [1] = molecular target: Neu5Ac(a2-3)Gal(b1-4)GlcNAc(b1-3)Gal(b1-4)[Fuc(a1-3)]GlcNAc
# Outline: (§1)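 The Consortium for Functional Glycomics database supplied 3228 glycan arrays, of which those lacking an available protein sequence were dropped. The binding signal, a within-array Z-score, was averaged across arrays of the same protein sequence and across linkers. Negative scores can be read as non-binding.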
# [2] = molecular target: Neu5Ac(a2-3)Gal(b1-4)[Fuc(a1-3)]GlcNAc
# Outline: as §1
# [3] = molecular target: Neu5Ac(a2-3)Gal(b1-4)[Fuc(a1-3)]GlcNAc6S
# Outline: as §1
# [4] = molecular target: Neu5Ac(a2-3)[GalNAc(b1-4)]Gal(b1-4)Glc
# Outline: as §1
# [5] = molecular target: Neu5Ac(a2-6)GlcNAc(b1-4)GlcNAc(b1-4)GlcNAc
# Outline: as §1
# [6] = molecular target: Neu5Ac(a2-8)Neu5Ac(a2-8)Neu5Ac(a2-8)Neu5Ac(a2-3)[GalNAc(b1-4)]Gal(b1-4)Glc
# Outline: as §1
# [7] = molecular target: Neu5Gc(a2-3)Gal(b1-4)[Fuc(a1-3)]GlcNAc
# Outline: as §1
# [8] = molecular target: Fuc(a1-2)Gal(b1-3)GalNAc(b1-3)Gal
# Outline: as §1
# [9] = molecular target: Fuc(a1-2)Gal(b1-3)GalNAc(b1-3)Gal(b1-4)Glc
# Outline: as §1
# [10] = molecular target: Fuc(a1-2)Gal(b1-4)[Fuc(a1-3)]GlcNAc
# Outline: as §1
# [11] = molecular target: Fuc(a1-3)GlcNAc
# Outline: as §1
# [12] = molecular target: Gal(b1-3)GalNAc(b1-3)Gal(b1-4)GlcNAc
# Outline: as §1
# [13] = molecular target: Gal(b1-4)GlcNAc(b1-2)Man(a1-3)[Gal(b1-4)GlcNAc(b1-2)Man(a1-6)]Man(b1-4)GlcNAc(b1-4)GlcNAc
# Outline: as §1
# [14] = molecular target: Gal3S6S(b1-4)GlcNAc
# Outline: as §1
# [15] = molecular target: GlcNAc(b1-3)Gal(b1-3)GalNAc
# Outline: as §1
# [16] = molecular target: GlcNAc(b1-3)Gal(b1-4)Glc
# Outline: as §1
# [17] = molecular target: GlcNAc(b1-3)Gal(b1-4)GlcNAc(b1-3)Gal(b1-4)GlcNAc
# Outline: as §1
# [18] = molecular target: GlcNAc(b1-3)[GlcNAc(b1-6)]GlcNAc
# Outline: as §1
# [19] = molecular target: GlcNAc(b1-4)Gal(b1-4)GlcNAc
# Outline: as §1
# [20] = molecular target: Man(a1-2)Man(a1-3)[Man(a1-3)[Man(a1-6)]Man(a1-6)]Man(b1-4)GlcNAc(b1-4)GlcNAc
# Outline: as §1
# [21] = molecular target: Man(a1-3)[Man(a1-6)]Man
# Outline: as §1
# [22] = molecular target: Neu5Ac(a2-3)Gal(b1-4)GlcNAc(b1-3)Gal(b1-4)GlcNAc
# Outline: as §1
# [23] = molecular target: Neu5Ac(a2-3)GalNAc
# Outline: as §1
# [24] = molecular target: Neu5Ac(a2-6)Gal(b1-4)GlcNAc(b1-2)Man(a1-3)[Neu5Ac(a2-6)Gal(b1-4)GlcNAc(b1-2)Man(a1-6)]Man(b1-4)GlcNAc(b1-4)GlcNAc
# Outline: as §1
# [25] = molecular target: Neu5Ac(a2-6)Gal(b1-4)GlcNAc6S
# Outline: as §1
# [26] = molecular target: Neu5Ac(a2-8)Neu5Ac(a2-3)Gal(b1-4)Glc
# Outline: as §1
Binder,glycan array binding signal (z-score) [1],glycan array binding signal (z-score) [2],glycan array binding signal (z-score) [3],glycan array binding signal (z-score) [4],glycan array binding signal (z-score) [5],glycan array binding signal (z-score) [6],glycan array binding signal (z-score) [7],glycan array binding signal (z-score) [8],glycan array binding signal (z-score) [9],glycan array binding signal (z-score) [10],glycan array binding signal (z-score) [11],glycan array binding signal (z-score) [12],glycan array binding signal (z-score) [13],glycan array binding signal (z-score) [14],glycan array binding signal (z-score) [15],glycan array binding signal (z-score) [16],glycan array binding signal (z-score) [17],glycan array binding signal (z-score) [18],glycan array binding signal (z-score) [19],glycan array binding signal (z-score) [20],glycan array binding signal (z-score) [21],glycan array binding signal (z-score) [22],glycan array binding signal (z-score) [23],glycan array binding signal (z-score) [24],glycan array binding signal (z-score) [25],glycan array binding signal (z-score) [26]
B1,-0.191,-0.191,-0.182,-0.196,-0.193,-0.184,-0.182,–,–,–,–,–,–,–,–,–,–,–,–,–,–,–,–,–,–,–
B2,–,–,1.06,-0.338,–,–,–,0.726,0.136,0.085,-0.245,0.197,5.94,-0.196,0.035,-0.355,-0.172,-0.276,-0.371,-0.387,-0.231,9.11,-0.264,-0.264,-0.039,0.954
